Rows were chosen to be rich in hits. Some 6.2% of all compounds tested hit in one or more screens of this group.
Gal4-VP16 FLuc = counter-screen for ROR gamma inhibitors: Gal4-VP16 reporter; Drosophila S2 Gal4-VP16 UAS-luciferase, luminescence, 20 h; Potency, µM (doses to about 53.6 µM), for inactives: top-dose activity, negative = inhibition, hits mostly inhibitors; 310,000 tested, 3.5% active;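 further: Gal4-VP16 expression switched on by copper sulfate through the metallothionein promoter; nearly all actives have a fitted effect of over 50% in size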
RORgamma inh = ROR gamma (mouse) transcription inhibition; P51450; Drosophila S2 Gal4-RORgamma UAS-luciferase reporter, 20 h; Potency, µM (highest dose often 53.6 µM), for inactives: at the highest dose activity change, negative = inhibition, usual class: inhibitors; 310,000 tested, 5.4% active; further: nearly all actives have a fitted effect of over 60% in size
Target sequence (P51450 whole entry, looked up, the tested form may be a part): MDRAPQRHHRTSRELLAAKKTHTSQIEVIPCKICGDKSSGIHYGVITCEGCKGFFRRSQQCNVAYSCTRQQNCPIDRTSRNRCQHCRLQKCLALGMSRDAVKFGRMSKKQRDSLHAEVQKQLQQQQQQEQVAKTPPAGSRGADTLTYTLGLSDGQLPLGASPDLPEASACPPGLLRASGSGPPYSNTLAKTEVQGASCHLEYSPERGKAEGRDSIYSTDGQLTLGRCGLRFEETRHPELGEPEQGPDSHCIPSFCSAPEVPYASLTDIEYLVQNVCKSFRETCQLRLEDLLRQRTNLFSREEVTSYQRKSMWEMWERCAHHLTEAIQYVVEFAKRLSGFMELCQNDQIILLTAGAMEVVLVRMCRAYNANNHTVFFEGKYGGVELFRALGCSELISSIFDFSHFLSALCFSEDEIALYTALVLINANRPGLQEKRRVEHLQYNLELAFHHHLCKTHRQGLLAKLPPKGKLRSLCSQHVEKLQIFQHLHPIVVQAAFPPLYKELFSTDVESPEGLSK
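Luminescence from a UAS-regulated Photinus luciferase reporter in stably transfected Drosophila Schneider cells is measured; decreased signal marks ROR gamma inhibition. Fusion expression is induced by 700 uM copper sulfate for 20 hr.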
KinaseGlo FLuc = blocks Kinase-Glo luciferase, a counter-screen artifact | Q27757 | Kinase-Glo luciferase, ATP luminescence, 8 min | Potency, µM (top dose mostly 38.3 µM), without a hit: at the highest dose activity change, negative = inhibition, actives largely listed as inhibitors | 200,000 tested, 0.28% active | AID 1379; further: nearly all actives have a fitted effect of over 60% in size
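Luminescence was the read-out, taken after 8-minute incubation at ambient temperature. Luciferase turned over luciferin with 10 uM ATP in imidazole pH 7.2 buffer containing KCl, MgCl2, Tween 20 and BSA.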
An asterisk follows results filed as active; ? = inconclusive; nt = no result shown; [ ] = another dose, or the depositor's remark. The call rests on the fitted dose curve; in most records, active means well fitted curve in the direction sought with a large enough effect; inconclusive means small, poorly fitted or top-dose-only effect, or another doubt; inactive means no such curve, though single readings can be large; an effect the other way counts as inactive or inconclusive. On the % scale 0 is the no-effect control and ±100 the full control effect; potency means the concentration at half of the fitted maximal effect.

SMILES	Gal4-VP16 FLuc	RORgamma inh	KinaseGlo FLuc
COc1cccc(Nc2ncc3nc(CCc4ccccc4)c(=O)n(C[C@H]4CCCO4)c3n2)c1	7.8%	34.4%	-2.1%
Nc1ccc(N=Nc2ccccc2)c(N)c1	3.5%	-2.1%	nt
Cc1ccc(N2CN(Cc3ccco3)CNC2=S)cc1	?	11.2µM*	0.6%
FC(F)(F)c1ccccc1-c1nc(N2CCOCC2)c2ccccc2n1	4.2%	2.6%	nt
CCOc1ccccc1-c1nnc2n1N=C(c1c(OC)cccc1OC)CS2	5.6%	-15.5%	nt
CC(C)Cc1ccc(/C=C/C(=O)NC2CC2)cc1	15.8µM*	?	-0.1%
COc1cc(C(=O)NC(=S)Nc2ccc(Cc3ccncc3)cc2)cc(OC)c1OC	-18.1%	0.0%	nt
CCOc1ccc(N(CC(=O)NCCSc2ccccn2)S(=O)(=O)c2ccc(Cl)cc2)cc1	-18.6%	-6.9%	nt
CCOC(=O)CSc1nc2ccccc2c(=O)n1CCN1CCOCC1	-15.1%	-20.7%	0.8%
Cc1nn(-c2cccc(C(F)(F)F)c2)c(=O)c2noc(C)c12	7.9%	-0.3%	nt
Cc1cccc(N/C(=N\S(=O)(=O)c2ccccc2)C(F)(F)F)c1	5.8%	-18.1%	3.0%
Cc1nn(C)c(C)c1NC(=O)c1ccccc1NC(=O)Nc1ccccc1	-2.7%	-29.4%	nt
CN(C(=S)NC(=O)c1ccccc1)C1CCCCC1	1.26µM*	1.12µM*	nt
C=C1CCN(C(Cc2ccccc2)C(=O)N2CCOCC2)S(=O)(=O)c2ccccc21 (stereo not given)	15.1%	2.3%	nt
CC(NS(=O)(=O)c1ccccc1)C(=O)Nc1nccs1 (stereo not given)	12.9%	-21.0%	-1.9%
O=C(/C=C/c1ccccc1)NC(NC(=S)Nc1cccc(Cl)c1)C(Cl)(Cl)Cl (stereo not given)	17.8µM*	?	nt
COc1ccc(-c2nc3c(c4c2C[C@H](c2ccccc2)OC4)CN(S(=O)(=O)c2ccc(Cl)c4nonc24)CC3)c(C)c1	nt	nt	-7.0%[7.66 µM]
Cc1cc(NC(=O)CCCS(=O)(=O)c2nc(-c3cccs3)cc(C(F)(F)F)n2)no1	0.891µM*	5.62µM*	-0.4%
COc1ccc([N+](=O)[O-])cc1N(CC(=O)NC(C(C)C)C(C)C)S(C)(=O)=O	3.9%	2.9%	0.3%
Cc1cc(C(=O)COC(=O)c2ccc([N+](=O)[O-])o2)c(C)n1CC1CCCO1 (stereo not given)	0.7%	20µM*	-2.2%
CC(=O)Nc1ccc(NC(=O)CSc2nnc3ccc(-c4ccc(F)cc4)nn23)cc1	5.3%	1.3%	1.7%
O=C1c2ccccc2C(=O)N1Cc1cnc(N2CCN(c3ccccc3)CC2)s1	1.1%	-0.9%	-2.3%
Cc1ccc(OCC(=O)NC2CCS(=O)(=O)C2)c(C)c1 (stereo not given)	-3.3%	2.0%	nt
CN(C)c1ccc(C(=O)Nc2nnc(C3=COCCO3)o2)cc1	2.82µM*	1.58µM*	-3.2%
CC(C)Oc1ccc(C2CC(=O)N(C)C2=O)cc1 (stereo not given)	0.4%	-6.0%	nt
SMILES	Gal4-VP16 FLuc	RORgamma inh	KinaseGlo FLuc
COc1ccc(-c2nc(-c3cccc(C)c3)no2)cc1OC	?	?	-0.2%
O=S(=O)([O-])C/C(=C\c1ccc(Cl)cc1)c1cc[n+](CCO)cc1	-3.5%	-9.4%	0.4%
Cc1cc(NC(=O)CN2CCCCC2)n(-c2ccccc2)n1	4.3%	0.5%	nt
O=C(C1=C(O)C(=O)N(c2ncccn2)C1c1ccc(F)cc1)c1ccco1 (stereo not given)	-20.7%	8.5%	nt
Cc1ccc(/C=N/NC(=O)c2ccncc2)cc1	-11.3%	-11.4%	nt
CC(=O)NC(=S)Nc1ccccc1N1CCN(C(=O)c2ccccc2)CC1	5.01µM*	6.31µM*	-0.1%
COc1cc(/C=N/NC(=S)NC2CC3C=CC2C3)cc(OC)c1OC (stereo not given)	4.47µM*	1.78µM*	nt
CCOc1ccc(Cc2n[nH]c(=S)n2N)cc1	-10.4%	13.6%	-0.9%
CCCCCCCCCCCCCCCC(=O)OCC(O)C1OC(=O)C(O)=C1O (stereo not given)	-0.2%	3.7%	0.0%[39.9 µM]
Cc1cccc(C(=O)NC(=S)Nc2ccc(S(=O)(=O)N3CCN(C)CC3)cc2)c1	?	12.6µM*	-2.7%
O=C1c2ccccc2C(=O)N1CN(C(=O)COc1ccc(Cl)cc1Cl)c1cccc(F)c1	8.1%	39.1%	-0.3%
COc1ccc(Oc2ncc3nc(-c4cccs4)c(=O)n(Cc4cccc(OC)c4)c3n2)cc1	-6.9%	0.5%	-1.5%
COc1ccc(Cl)cc1NC(=O)CN1C(=O)NC2(CCCC2)C1=O	-3.1%	-2.7%	nt
CC[C@H](C)[C@H](NC(=O)[C@H](CCC(=O)O)NC(=O)CNC(=O)[C@@H](NC(=O)[C@H](CCC(=O)O)NC(=O)[C@H](CCC(=O)O)NC(=O)[C@H](CC(C)C)NC(=O)CNC(=O)[C@@H]1CCCN1C(=O)[C@H](CCC(=O)O)NC(=O)[C@@H](N)[C@@H](C)O)C(C)C)C(=O)N[C@@H](CCC(=O)O)C(=O)N[C@@H](CCC(N)=O)C(=O)N[C@@H](CCCCN)C(=O)N[C@@H](CCC(N)=O)C(=O)N[C@@H](CC(C)C)C(=O)N[C@@H](CCC(N)=O)C(=O)O	-9.6%	-7.2%	nt
CCN(CC)CCNc1nc(-n2nc(C)cc2C)nc2sc3c(c12)CC(C)(C)OC3	?	2.24µM*	nt
CC[C@H](C)[C@H](NC(=O)[C@H](CCC(=O)O)NC(=O)[C@H](CO)NC(=O)[C@@H](NC(=O)[C@@H](N)CO)C(C)C)C(=O)N[C@@H](CCC(N)=O)C(=O)N[C@@H](CC(C)C)C(=O)N[C@@H](CCSC)C(=O)N[C@@H](Cc1cnc[nH]1)C(=O)N[C@@H](CC(N)=O)C(=O)N[C@@H](CC(C)C)C(=O)NCC(=O)N[C@@H](CCCCN)C(=O)N[C@@H](Cc1cnc[nH]1)C(=O)N[C@@H](CC(C)C)C(=O)N[C@@H](CC(N)=O)C(=O)N[C@@H](CO)C(=O)N[C@@H](CCSC)C(=O)N[C@@H](CCC(=O)O)C(=O)N[C@@H](CCCNC(=N)N)C(=O)N[C@H](C(=O)N[C@@H](CCC(=O)O)C(=O)N[C@@H](Cc1c[nH]c2ccccc12)C(=O)N[C@@H](CC(C)C)C(=O)N[C@@H](CCCNC(=N)N)C(=O)N[C@@H](CCCCN)C(=O)N[C@@H](CCCCN)C(=O)N[C@@H](CC(C)C)C(=O)N[C@@H](CCC(N)=O)C(=O)N[C@@H](CC(=O)O)C(=O)N[C@H](C(=O)N[C@@H](Cc1cnc[nH]1)C(=O)N[C@@H](CC(N)=O)C(=O)N[C@@H](Cc1ccccc1)C(=O)N[C@H](C(=O)N[C@@H](C)C(=O)N[C@@H](CC(C)C)C(=O)NCC(=O)O)C(C)C)C(C)C)C(C)C	2.7%	-1.9%	nt
Cn1cccc1C(=O)N1CCC2(CCCN(c3ccc(-c4ccccc4)cc3)C2)CC1	-7.2%	8.2%	-4.3%
O=C(O)CC/C(=N/Nc1ncc(C(F)(F)F)cc1Cl)C(=O)O	?	12.6µM*	2.1%
Brc1ccc(CNc2nc3ccccc3n2CCN2CCCCC2)cc1	-22.5%	?	nt
COc1ccc(/C=C/c2ccc3cccc(O)c3n2)c(OC)c1OC	?	3.16µM*	nt
CCc1ccc(OCC(=O)NNC(=O)c2cnccn2)c(Br)c1	6.31µM*	?	nt
CCOC(=O)C1CCCN(C(=S)Nc2ccc(C)cc2C)C1 (stereo not given)	?	11.2µM*	-3.1%
COc1ccccc1C(=O)C1CCCN(C(=O)c2cn3cc(Cl)ccc3n2)C1 (stereo not given)	-4.6%	?	-3.1%
Cc1ccc(C(=O)N/N=C/c2ccc([N+](=O)[O-])s2)cc1	1.26µM*	0.708µM*	-4.9%
Cc1cc(O)c(C(C)C)cc1N=Cc1cc([N+](=O)[O-])ccc1O	?	10µM*	nt
SMILES	Gal4-VP16 FLuc	RORgamma inh	KinaseGlo FLuc
COc1cc(/C=C/c2nc(-c3ccccc3O)n[nH]2)cc(OC)c1OC	?	?	-3.1%
C=C(C)COc1ccc(-c2n[nH]c(C)c2-c2ccc(Br)cc2)c(O)c1	4.47µM*	3.16µM*	0.6%
CCC(C)NC(=O)C1c2ccccc2C(=O)N(c2ccc(OC)cc2)C1c1ccc(OC)cc1 (stereo not given)	7.5%	-9.0%	18.4%
O=C(c1cc(Cl)cc(Cl)c1)N1CCOCC1	-1.0%	-8.7%	1.2%
Cc1nc2ccccn2c1C(=O)N/N=C/c1ccccc1Cl	-4.6%	-34.1%	nt
Cn1c(CSCc2ccc(Cl)cc2Cl)n[nH]c1=S	6.31µM*	0.794µM*	3.0%
Clc1cccc(Cl)c1C1Nc2cccc3cccc(c23)N1	3.98µM*	0.708µM*	nt
CC(=O)c1cccc(CN2CCCCC2C(=O)Nc2ccc(Oc3ccccc3)nc2)c1 (stereo not given)	-4.2%	4.0%	nt
NC(=O)c1cccc2ccccc12	-1.9%	-13.9%	nt
Cc1sc2ncnc(NCc3ccco3)c2c1C	20µM*	18.9%	-4.1%
CCn1c(CSc2nc3ccccc3s2)nnc1SCC(=O)c1ccc(O)c(O)c1	-8.8%	14.1µM*	-2.9%
Cc1coc(NC(=O)CSc2nc(-c3ccncc3)cc(C(F)(F)F)c2C#N)n1	9.5%	9.8%	-2.2%
Cc1nc(Cl)cc(N/N=C/c2ccc(O)cc2)n1	20.2%	?	nt
CCOC(=O)c1c(C)[nH]c(N=Nc2cccc(C)c2)c1C	1.1%	-11.5%	-1.8%
O=C(O)CCn1c(-c2ccccn2)nc2ccccc21	-6.0%	-28.2%	nt

Screening data (PubChem)
